Test results as given in PubChem BioAssay (NCATS).
The source made the active and inactive calls. No rule for the calls is given here.

system: HIV-1 nucleocapsid protein NCp7 (binding to TG oligonucleotide); test: HIV Nucleocapsid (AID 346); details: HIV-1 NC / fluorescein-TGTGTGTG probe, fluorescence polarization;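 also: potency is for inhibitors that block NC binding and lower polarization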
In short: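 HIV-1 NC (100 nM) binding to fluorescein-labelled ssDNA TG4xF (10 nM) in Hepes pH 7.5, 250mM NaCl, 1uM ZnCl2, TCEP and 2-mercaptoethanol; compounds pin-transferred, 1 hr room temperature, fluorescence polarization read on CCD imager.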
Potency is read from the fitted curve at half-maximal effect.

SMILES	Potency
COc1cccc(-c2cc(NCc3cccc(C)c3)ncn2)c1	> 20 µM (inactive)
O=C(c1cnccn1)N1CCC2(CC1)CCN(c1ccncc1)CC2	> 20 µM (inactive)
O=C(c1csnn1)N1CCC2(CC1)CCN(c1cccc(-c3ccccc3)c1)CC2	> 20 µM (inactive)
COc1ncc2ncc(=O)n(Cc3ccc(F)cc3)c2n1	> 20 µM (inactive)
Cc1cccc(CNc2ncncc2-c2ccccc2Cl)c1	> 20 µM (inactive)
COc1ccccc1CNc1nc(-c2c(C)noc2C)nc2ccccc12	> 20 µM (inactive)
CCNc1ncc2nc(CCc3ccccc3)c(=O)n(C3CC3)c2n1	> 20 µM (inactive)
COc1ccc(NC(=O)N2CC[C@@]3(CCCN(C(=O)c4cccn4C)C3)C2)cc1	> 20 µM (inactive)
CN(C)c1ncc2nc(-c3cc(F)cc(F)c3)c(=O)n(C3CC3)c2n1	> 20 µM (inactive)
COc1ccc2[nH]cc(CCNc3nc(-c4cccc(C#N)c4)nc4ccccc34)c2c1	> 20 µM (inactive)
CN1CCN(c2ncc3nc(CCc4ccccc4)c(=O)n(CCC#N)c3n2)CC1	> 20 µM (inactive)
Cn1cccc1C(=O)N1CCC2(CCCN(C(=O)Nc3cccc(C#N)c3)C2)CC1	> 20 µM (inactive)
CC(=O)NCCNc1ncnc2ccc(-c3ccccc3Cl)cc12	> 20 µM (inactive)
CN(C)c1ncc2nc(CCc3ccccc3)c(=O)n(CCC#N)c2n1	> 20 µM (inactive)
CCNc1ncc2nc(-c3cn(C)c4ccccc34)c(=O)n(-c3ccccc3)c2n1	16.4 µM (inactive)
COc1ccc2[nH]cc(CCNc3cc(-c4ccccc4C(F)(F)F)ncn3)c2c1	> 20 µM (inactive)
COc1ccccc1CNc1nc(-c2ccoc2)nc2ccccc12	> 20 µM (inactive)
Fc1ccc(Nc2ncncc2-c2ccccc2C(F)(F)F)cc1	> 20 µM (inactive)
COc1cccc(Cn2c(=O)c(-c3cccc(C#N)c3)nc3cnc(N4CCN(C)CC4)nc32)c1	> 20 µM (inactive)
CCNc1ncc2nc(-c3ccc(Cl)cc3)c(=O)n(Cc3ccc(F)cc3)c2n1	14 µM (inactive)

SMILES	Potency
O=C(c1ccncc1)N1CCC[C@@]2(CCN(Cc3ccncc3)C2)C1	> 20 µM (inactive)
Cn1cccc1C(=O)N1CCC2(CCCN(C(=O)Nc3ccccc3)C2)CC1	> 20 µM (inactive)
O=C(c1cnccn1)N1CCC2(CC1)CCN(c1ccccn1)CC2	> 20 µM (inactive)
COc1ccc(-c2nc3cnc(OC)nc3n(C3CC3)c2=O)cc1	> 20 µM (inactive)
COc1ccccc1CN1CCC2(CC1)CCN(C(=O)c1ccncc1)CC2	> 20 µM (inactive)
COc1ccc(CNc2cc(-c3ccoc3)ncn2)c(OC)c1	> 20 µM (inactive)
COc1ccc(-c2nc3cnc(OC)nc3n(CCC#N)c2=O)cc1	> 20 µM (inactive)
N#Cc1cccc(-c2nc3cnc(N4CCOCC4)nc3n(Cc3ccc(F)cc3)c2=O)c1	> 20 µM (inactive)
CN1CCN(c2ncc3nc(CCc4ccccc4)c(=O)n(CCc4ccccc4)c3n2)CC1	> 20 µM (inactive)
CN(C)c1ncc2ncc(=O)n(Cc3ccc(F)cc3)c2n1	> 20 µM (inactive)
CCNc1ncc2nc(CCc3ccccc3)c(=O)n(Cc3ccc(F)cc3)c2n1	> 4 µM (inactive)
CN1CCN(c2ncnc3ccc(-c4cccc(NS(C)(=O)=O)c4)cc23)CC1	> 20 µM (inactive)
CCNc1ncc2nc(-c3ccccc3)c(=O)n(C3CC3)c2n1	> 20 µM (inactive)
c1csc(CNc2nc(-c3ccoc3)nc3ccccc23)c1	> 20 µM (inactive)
Cc1nc2cnc(N3CCOCC3)nc2n(C2CC2)c1=O	> 20 µM (inactive)
c1cncc(CNc2ncnc3ccc(-c4cccnc4)cc23)c1	> 20 µM (inactive)
N#Cc1ccc(CN2CC3(CCN(C(=O)c4ccco4)CC3)C2)cc1	> 20 µM (inactive)
CN1CCN(c2ncc3nc(-c4cccs4)c(=O)n(CCC#N)c3n2)CC1	15.3 µM (inactive)
Cc1nc2cnc(OCc3ccccc3)nc2n(C)c1=O	> 20 µM (inactive)
